Measured values: PubChem BioAssay AID1979 (Broad Institute, 2009)
Out of some 300,000 compounds screened, about 1,700 (0.57%) were called active. Roughly 2% stayed inconclusive and do not appear here. The full list was thinned out, with actives kept by preference. A number with no mark means an inactive call.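 The calls were made as follows: active = growth inhibition above about 58% in most replicates (limit read from the data, passing the limit was not always enough); inconclusive = exactly half the replicates above a set limit; inactive = most replicates below a set limit.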

experiment: C. albicans growth inhibition with fluconazole, primary screen, CaCi-2 strain, Alamar Blue fluorescence (AID 1979);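 also: all wells also contain fluconazole at 8 µg/ml as a sub-toxic cotreatment; 0% = median of DMSO wells and 100% = median of geldanamycin control wells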; conditions: C. albicans CaCi-2 (fluconazole-resistant clinical isolate) + fluconazole, 48 h, active compounds read high, concentration not given here

First: Cc1ccc(NC(=O)c2cnc(SCC(=O)NCC3CCCO3)n(C)c2=O)cc1 (configuration not stated)
Second: CC(=O)Nc1ccc(NC(=O)CSc2nnnn2C2CCCCC2)cc1
The growth inhibition of the first is higher: -0.731% for the first, -2.4% for the second.

Going from `CCOc1ccc(CCNC(=O)COC(=O)CCS(=O)(=O)c2ccc(C)cc2)cc1OCC` to `Cc1cc(NC(=O)CCS(=O)(=O)c2ccc(F)cc2)no1`, the growth inhibition rises from -6.92% to -4.39%.

Going from `COc1cccc(NC(=O)CN(C)C(=O)CSC(=S)N2CCCC2)c1` to `COc1ccccc1NC(=O)COC(=O)c1ccccc1SCC(=O)N1CCCC1`, the growth inhibition rises from -3.71% to 4.29%.

Going from `Cc1c(C(=O)Nc2ccccn2)oc2ccc(Br)cc12` to `O=C(Nc1ccc(Br)cn1)c1ccc([N+](=O)[O-])o1`, the growth inhibition falls from 27.1% to 18.1%.

Going from `COc1ccc(OC)c(NC(=O)c2ccc3c(c2)C(=O)N(c2ccc(OC(C)=O)cc2)C3=O)c1` to `COc1ccc(/C=C(/NC(=O)c2ccc(C)cc2)c2nc3ccccc3[nH]2)cc1OC`, the growth inhibition rises from 0.417% to 23.2%.

Compared with `CC(=O)c1sc(N)nc1C`, `CCc1ccc2nc3sc(C(=O)Nc4nnc(CC)s4)c(N)c3cc2c1` is higher in growth inhibition: -4.24% for the first, 44% for the second.

Going from `Cc1ccc(NC(=O)COc2coc(CN3CCc4ccccc4C3)cc2=O)cc1Cl` to `CCN(CC(=O)Nc1cc(Cl)ccc1C)C(=O)Cn1c(=O)cnc2ccccc21`, the growth inhibition rises from -1.39% to -1.02%.

Going from `Cc1ccc(CC(=O)N(C)CC(=O)N(CC(C)C)c2c(N)n(CC(C)C)c(=O)[nH]c2=O)cc1C` to `Cc1ccc(S(=O)(=O)N2CCC(C(=O)OCC(=O)N(C)c3ccccc3)CC2)cc1C`, the growth inhibition rises from 1.58% to 5.01%.

Going from `CCOC(=O)N1CCN(C(c2cccnc2)c2ccc3cccnc3c2O)CC1` (configuration not stated) to `CCOC(=O)N1CCN(C(=O)c2ccc(S(=O)(=O)Nc3cccc(C(F)(F)F)c3)cc2)CC1`, the growth inhibition rises from -9.67% to -2.84%.

Compared with `Oc1ccccc1CN1CCN(C(c2ccccc2)c2ccccc2)CC1`, `Cc1ccc(-c2cc(C(=O)NC3CCN(Cc4ccccc4)CC3)c3ccccc3n2)cc1` is higher in growth inhibition: -4.19% for the first, 2.43% for the second.

Going from `CC(=O)Nc1ccc(C(=O)Nc2cccc(S(=O)(=O)NC3=NCCC3)c2)cc1` to `CCNS(=O)(=O)c1ccc(NC(=O)Nc2cccc(C(F)(F)F)c2)cc1`, the growth inhibition falls from 3.58% to -8.1%.

Compared with `O=C(CCCO)N/N=C/c1cc(Br)ccc1O`, `Oc1ccc(/C=N/Nc2ccc(C(F)(F)F)cn2)cc1O` is higher in growth inhibition: -31.2% for the first, -7.01% for the second.

First: Cc1cc(NC(=O)C(C)SCC(=O)Nc2ccccc2N2CCCCC2)no1 (configuration not stated)
Second: Brc1cnc2ccccc2c1N1CCCCC1
The growth inhibition of the first is higher: 1.22% for the first, 0.784% for the second.

Compared with `O=C(Nc1nc(-c2ccco2)c(-c2ccco2)s1)c1ccco1`, `COc1ccc(NC(=O)c2cc(-c3ccc(C)cc3)on2)cc1` is higher in growth inhibition: -0.652% for the first, 2.77% for the second.

Compared with `CSc1nsc(SCC(=O)Nc2cc(C(=O)O)ccc2C)n1`, `Cc1cc(C(=O)NNC(=S)Nc2ccccc2C)cs1` is lower in growth inhibition: 17.7% for the first, 1.21% for the second.

First: CCc1nnc(NC(=O)CCC(=O)O)s1
Second: Cc1ccc(NC(=O)CN(C)C(=O)Cn2nnc(-c3ccccc3)n2)cc1
The growth inhibition of the first is higher: -5.2% for the first, -6.13% for the second.

First: CC(=O)O[C@H]1CC[C@@]2(C)[C@@H](CC[C@@H]3[C@@H]2CC[C@]2(C)[C@@H](C(C)(C)O)C[C@@H]32)C1
Second: O=C(NCCC1CCCCN1S(=O)(=O)c1ccccc1)C(=O)NCC1CCCO1 (configuration not stated)
The growth inhibition of the first is higher: 1.13% for the first, -4.24% for the second.

Compared with `O=C1CCCCC1Sc1ccc(Cl)cc1[N+](=O)[O-]` (configuration not stated), `Cc1c(C(=O)NC(C)C2CC3CCC2C3)cccc1[N+](=O)[O-]` (configuration not stated) is higher in growth inhibition: -3.28% for the first, -2.33% for the second.

Compared with `C[C@@H]1O[C@@H](OC[C@H]2O[C@@H](Oc3c(-c4ccc(O)cc4)oc4cc(O)cc(O)c4c3=O)[C@H](O)[C@@H](O)[C@@H]2O)[C@H](O)[C@H](O)[C@H]1O`, `CCN1C(=O)[C@H]2[C@@H](c3ccc(-c4ccc(OC)cc4)cc3)N[C@@](Cc3ccccc3)(C(=O)OC)[C@H]2C1=O` is higher in growth inhibition: 1.9% for the first, 3.17% for the second.

First: CN(CC(=O)Nc1cccc(F)c1)C(=O)C1=COCCO1
Second: CC(=O)Nc1cccc(C(=O)OCC(=O)c2ccc3c(c2)OCO3)c1
The growth inhibition of the first is lower: -19.9% for the first, 4.88% for the second.

Going from `CCCN1CCn2c3c(c4cc(Br)ccc42)CCCC31` (configuration not stated) to `CCOC(=O)c1[nH]ncc1CN1CCCC(C(=O)c2ccc(OC)cc2C)C1` (configuration not stated), the growth inhibition rises from -13.4% to -8.68%.

Compared with `CC(NS(=O)(=O)c1ccc(Br)cc1)C(=O)NCC1CCCO1` (configuration not stated), `CCOc1ccc(S(=O)(=O)NCCC(=O)NCC(C)(C)N2CCOCC2)cc1` is higher in growth inhibition: -9.65% for the first, -1.97% for the second.

Compared with `Cc1nc(-c2ccc(Cl)cc2)sc1C1(C)CC(c2ccc(Br)cc2)=NO1` (configuration not stated), `Clc1ccc(Nc2ccc3ccccc3n2)cc1` is lower in growth inhibition: 1.65% for the first, -23.2% for the second.

Going from `COCCNC(=O)C1CCN(S(=O)(=O)c2ccc3c(c2)OCCO3)CC1` to `CCN(CC(=O)Nc1cccc(S(=O)(=O)N2CCCCC2)c1)Cc1ccccc1`, the growth inhibition falls from 0.395% to -0.00245%.

Compared with `COC(=O)c1ccc(SCc2ccccc2)nc1`, `Cc1ccc(C(=O)Nc2c(C#N)c(C)c(C)n2Cc2ccccc2)cc1` is lower in growth inhibition: 13.7% for the first, -7.7% for the second.

First: CN(C)c1nc(NN)nc(Nc2ccc(F)cc2)n1
Second: CC1COc2ccccc2N1C(=O)c1ccc(F)cc1 (configuration not stated)
The growth inhibition of the first is higher: 3.13% for the first, -3.04% for the second.

Going from `COc1cnn(-c2ccc([N+](=O)[O-])cc2)c(=O)c1Cl` to `Cc1nc2ccccc2c(=O)n1Cc1ccc([N+](=O)[O-])cc1`, the growth inhibition rises from -11.1% to -0.41%.

First: Cc1ccc(N2CC(C(=O)Nc3cc(Cl)ccc3-n3cncn3)CC2=O)cc1 (configuration not stated)
Second: Cc1cccc(-n2nc3c(c2NC(=O)c2cc4ccccc4o2)CS(=O)(=O)C3)c1
The growth inhibition of the first is lower: -4.63% for the first, 7.71% for the second.

Going from `Cc1onc(NC(=O)c2ccc([N+](=O)[O-])o2)c1Br` to `COc1ccc2nc(N3CCN(C(=O)c4ccc([N+](=O)[O-])o4)CC3)sc2c1`, the growth inhibition rises from -0.786% to 13.6%.

Going from `CC(=O)N(CC(O)CO)c1c(I)c(C(=O)NCC(O)CO)c(I)c(C(=O)NCC(O)CO)c1I` (configuration not stated) to `Cc1ccc(-c2nnn(CC(=O)N(CCO)C(C(=O)NC(C)(C)C)c3ccncc3)n2)cc1` (configuration not stated), the growth inhibition falls from -2.27% to -7.13%.

Going from `COc1ccc(C)cc1Nc1nc(-c2c(C)[nH]c3ccccc23)cs1` to `COc1cccc(CC(=O)Nc2nc(-c3ccc(OC)c(OC)c3)cs2)c1`, the growth inhibition falls from 0.619% to -0.204%.

First: N#Cc1cccc(OC(=O)c2ccc3c(=O)n4c(nc3c2)CCC4)c1
Second: O=C1CCCN1C(=O)COc1ccc([N+](=O)[O-])cc1
The growth inhibition of the first is higher: 6.7% for the first, 4.3% for the second.

Compared with `CCOc1cc(N2CCOCC2)c(OCC)cc1NC(=O)c1cc(C)nc2ccccc12`, `CCOc1cc(N2CCOCC2)c(OCC)cc1NC(=O)COc1cccc(Cl)c1` is higher in growth inhibition: -4.82% for the first, 18.5% for the second.

Going from `Cc1cccc(N(C(=O)Cn2nnc(-c3ccc(C)o3)n2)C(C(=O)NC2CCCC2)c2ccncc2)c1` (configuration not stated) to `Cc1cccc(N(Cc2ccccc2)C(=O)c2cc(S(=O)(=O)N3CCOCC3)ccc2F)c1`, the growth inhibition falls from 9.19% to -1.4%.

Going from `CC1CN(S(=O)(=O)c2ccccc2)C(C)CN1S(=O)(=O)c1ccccc1` (configuration not stated) to `O=S(=O)(c1ccccc1)N1CCc2ccccc21`, the growth inhibition falls from 3.32% to -2.11%.

Compared with `Cc1nc2ccccn2c(=O)c1NC(=O)c1cccs1`, `O=C(COC(=O)c1cccs1)Nc1ccccc1Cl` is higher in growth inhibition: 0.647% for the first, 7.55% for the second.

First: COc1cc(/C=C(\C#N)c2nc3c(s2)CC(C)CC3)ccc1O (configuration not stated)
Second: COc1ccc(C(=O)C2CCCN(Cc3ccc4nonc4c3)C2)c(C)c1 (configuration not stated)
The growth inhibition of the first is higher: 43.5% for the first, 3.47% for the second.

Going from `CCn1c(=O)c([N+](=O)[O-])c(NCc2ccc3c(c2)OCO3)c2ccccc21` to `O=C(Nc1ccccc1F)c1ccc2c(c1)OCO2`, the growth inhibition falls from 18.7% to -5.7%.

Compared with `CC(=O)N1CCN(C(=O)c2cc(-c3ccc(Cl)s3)nc3ccccc23)CC1`, `O=c1[nH]c(/C=C/c2cccc(Br)c2)nc2ccccc12` is lower in growth inhibition: 11.4% for the first, 3.62% for the second.

Going from `Cc1cc(C(=O)NNC(=S)NC(C)c2ccccc2)cs1` (configuration not stated) to `Cc1cccc(C(=O)N2CCc3c([nH]c4ccccc34)C2CC(C)C)n1` (configuration not stated), the growth inhibition rises from 12.8% to 12.9%.

Compared with `NC1=NC(c2ccc([N+](=O)[O-])cc2)N(c2ccc(F)cc2)C(N)=N1` (configuration not stated), `CC(C)C(=O)N1CC(=O)Nc2ccc(F)cc2C1c1ccc(F)cc1` (configuration not stated) is lower in growth inhibition: -2.27% for the first, -3.91% for the second.

First: O=C(Nc1ccccc1Cl)Nn1cnnc1
Second: COC(=O)N/N=C/c1c[n+]([O-])c2ccccc2[n+]1[O-]
The growth inhibition of the first is higher: 16.1% for the first, 12.4% for the second.

Going from `COc1ccccc1-n1ccnc(SCC(=O)NC2CCCCC2)c1=O` to `O=C(c1cn2ccccc2n1)N1CCc2c([nH]c3ccccc23)C1c1ccccn1` (configuration not stated), the growth inhibition rises from -2.58% to -2.25%.

Going from `CCN1C(=O)[C@H]2[C@@H](c3ccc(-c4ccc(F)cc4)cc3)N[C@@](Cc3ccccc3)(C(=O)OC)[C@H]2C1=O` to `O=C(NCc1ccccc1)C1=C[C@@H](c2ccccc2)C[C@@H](OCCCCO)O1`, the growth inhibition rises from -6.22% to -5.03%.

In the case of `Oc1c(Cl)cc(Cl)c(Cl)c1Cc1c(O)c(Cl)cc(Cl)c1Cl`, the growth inhibition is reported as 110% (active).
With `CCN1CCN(C(c2cccnc2)c2cc(Cl)c3cccnc3c2O)CC1` (configuration not stated) the growth inhibition was 101% (active).
In the case of `Oc1ccc(Br)cc1/C=N/Nc1ccccn1`, the growth inhibition is reported as 106% (active).
With `CCc1nnc(NC(=O)CSc2nc(SC)ns2)s1` the growth inhibition was 81.2% (active).
For `Cc1oc2c(F)c(F)c(F)c(F)c2c1S(=O)(=O)Nc1cccc(C(F)(F)F)c1`, the growth inhibition was 84.7% (active).
With `OC(CNCC1CCCO1)Cn1c2ccc(Br)cc2c2cc(Br)ccc21` (configuration not stated) the growth inhibition was 101% (active).
For `Cc1ccc(NC(=O)c2sc3nc(N)c(C#N)cc3c2N)cc1`, the growth inhibition was 88.6% (active).
In the case of `Cc1cccc(NC(=O)c2ccc([N+](=O)[O-])o2)c1`, the growth inhibition is reported as 83.3% (active).
With `COc1ccc(OC)c(Nc2nc(-c3ccc(O)c(O)c3)cs2)c1` the growth inhibition was 97.8% (active).
With `CCOc1cc(N2CCOCC2)c(OCC)cc1NC(=O)COc1cccc2cccnc12` the growth inhibition was 101% (active).
With `Cc1ccc(-c2nnn(CC(=O)N(Cc3ccco3)C(C(=O)NC(C)(C)C)c3ccncc3)n2)o1` (configuration not stated) the growth inhibition was 115% (active).
With `CC1COc2ccccc2N1S(=O)(=O)c1ccccc1` (configuration not stated) the growth inhibition was 99.8% (active).
For `COc1cc(/C=C(\C#N)c2nc3ccccc3[nH]2)ccc1O`, the growth inhibition was 76.5% (active).
In the case of `COc1ccc(C(=O)C2CCCN(Cc3cccn3-c3ccccn3)C2)c(C)c1` (configuration not stated), the growth inhibition is reported as 110% (active).
For `CCn1c(/C=C/c2ccc([N+](=O)[O-])o2)nc2ccccc2c1=O`, the growth inhibition was 99.4% (active).
For `Cc1ccc(C)c(NC(=S)NNC(=O)c2csc(C)c2)c1`, the growth inhibition was 82.7% (active).
With `O=C(Nc1ccccc1Cl)/C(Cl)=C(\Cl)S(=O)c1ccccc1` (configuration not stated) the growth inhibition was 81.7% (active).
For `O=C(Nc1nnc(C2COc3ccccc3O2)o1)c1ccc(F)cc1` (configuration not stated), the growth inhibition was 85.8% (active).
For `Cc1cccc(C2c3[nH]c4ccccc4c3CCN2C(=O)c2cc(-c3cccn3C)n[nH]2)n1` (configuration not stated), the growth inhibition was 79.7% (active).
